Compound activity as filed in PubChem BioAssay.
Sfp PPTase inh = blocks B. subtilis Sfp PPTase activity. Q9F4F7. Biochemical Sfp PPTase activity, qHTS. Potency, µM, for inactives: largest response in the series, negative = inhibition, usual class: inhibitors. actives 3.5% (n = 310,000); active = well fitted curve in the direction sought with a large enough effect; inconclusive = small, poorly fitted or top-dose-only effect, or another doubt; inactive = no such curve, though single readings can be large; an effect the other way counts as inactive or inconclusive;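 also: the enzyme is Sfp with the accession as filed and its product quenches rhodamine fluorescence; potency is read from the fitted curve at half-maximal effect; 0% = enzyme reaction without inhibitor and -100% = no enzyme wells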
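Reaction rates are the 30-min fluorescence difference (ex 525, em 598 nm) in wells containing 15 nM Sfp, 5 uM rhodamine-CoA and 12.5 uM BHQ-2-YbbR at pH 7.6 with 10 mM MgCl2.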
ALDH1A1 block = ALDH1A1 (human) enzyme inhibition | Purified ALDH1A1, NADH fluorescence, propionaldehyde substrate | Potency, µM (series often up to 75.3 µM), without a hit: at the top dose activity, negative = inhibition, hits mostly inhibitors | actives 7.3% (n = 220,000);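 also: potency is read from the fitted curve at half-maximal effect; plate controls were no enzyme wells and a reference inhibitor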
Target sequence (P00352 whole entry, looked up): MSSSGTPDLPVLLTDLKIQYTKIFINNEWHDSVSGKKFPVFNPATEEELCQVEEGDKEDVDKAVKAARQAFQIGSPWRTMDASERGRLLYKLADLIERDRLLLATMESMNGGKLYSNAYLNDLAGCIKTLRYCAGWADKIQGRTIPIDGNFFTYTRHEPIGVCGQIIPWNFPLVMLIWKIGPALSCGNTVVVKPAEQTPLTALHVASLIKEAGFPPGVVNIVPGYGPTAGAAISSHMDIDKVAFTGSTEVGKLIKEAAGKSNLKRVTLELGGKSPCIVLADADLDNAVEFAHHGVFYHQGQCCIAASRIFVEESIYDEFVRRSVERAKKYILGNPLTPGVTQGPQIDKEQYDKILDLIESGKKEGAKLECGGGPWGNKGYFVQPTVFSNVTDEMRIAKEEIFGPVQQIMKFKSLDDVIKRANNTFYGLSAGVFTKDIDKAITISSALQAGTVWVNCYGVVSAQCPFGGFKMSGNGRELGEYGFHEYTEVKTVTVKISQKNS
Coupling enz = inhibits coupling enzyme system, counter-screen for aldolase hits. coupling enzyme system counterscreen, AmpLite Red fluorescence. activity change, negative = inhibition, % at 58.2 µM, hits read low. actives 0.67% (n = 290,000). AID 2472; in the data active = activity change below about -30%
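Coupling enzymes only (glyceraldehyde-3-phosphate) + compound, at 57.5 uM final, 10 min RT; add substrate/coupling/AmpLite Red mix, 20 min RT; fluorescence ex 525/em 598 nm. Actives flag coupling-system interference.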
RGS12 GoLoco inh = RGS12 GoLoco-Gai1 interaction inhibition; P63096; Gai1:RGS12 GoLoco peptide FP, rhodamine, 10 min; Potency, µM (series often up to 61.6 µM), inactives show at the top dose activity, negative = inhibition, most hits filed as inhibitors; actives 0.44% (n = 230,000); active = well fitted inhibition curve with a large enough effect, not every such curve was filed as active; inactive = no such curve, though single readings can be large or run the other way; also: potency is read from the fitted curve at half-maximal effect; nearly all actives have a fitted effect of over 30% in size
JMJD2E inh = inhibitors of human JMJD2E histone demethylase; B2RXH2; JMJD2E catalytic domain, FDH-coupled NADH fluorescence (FDH is formaldehyde dehydrogenase); Potency, µM (series often up to 57.1 µM), inactives show top-dose activity change, negative = inhibition, hits mostly inhibitors; actives 1.6% (n = 230,000); AID 2147;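 also: potency is read from the fitted curve at half-maximal effect; 0% = wells with enzyme and -100% = buffer wells without enzyme; nearly all actives have a fitted effect of over 50% in size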
NPSR antagonist = neuropeptide S receptor (human) antagonism, cAMP; Q6W5P4; CHO-NPSR cells, cAMP TR-FRET, antagonist mode; Potency, µM (titrated, usually from 38.3 µM), inactives show at the highest dose activity change, negative = inhibition, hits mostly inhibitors; actives 1% (n = 220,000); AID 1461; active = well fitted curve in the direction sought with a large enough effect; inconclusive = small, poorly fitted or top-dose-only effect, or another doubt; inactive = no such curve, though single readings can be large; an effect the other way counts as inactive or inconclusive; also: potency is read from the fitted curve at half-maximal effect; nearly all actives have a fitted effect of over 50% in size
* = called active by the depositor; [ ] = another dose, or the depositor's remark. This is a sample that favours compounds with a hit; in the whole collection about 8.5% have one here. Unless noted, calls follow the shape of the dose curve; as a rule, active = well fitted inhibition curve with a large enough effect (not every such curve was filed as active); inconclusive = small, poorly fitted or top-dose-only effect, or another doubt; inactive = no such curve, though single readings can be large or run the other way. Unless noted, % is scaled to controls: 0 for no effect and ±100 for the full control effect.

Screening CCOc1cc(C(=O)Nc2cccc(OCC(=O)N3CCOCC3)c2)cc(OCC)c1OCC returned Sfp PPTase inh 2% and Coupling enz 6.
CSc1ccc(/C=C/C(=O)c2ccc(O)cc2)cc1 was read as Sfp PPTase inh 79µM*, ALDH1A1 block 18µM*, Coupling enz 11, RGS12 GoLoco inh 10%, JMJD2E inh 0% and NPSR antagonist -16%.
`CCCCNC(=O)CN1CCN(Cc2ccc3cc(OC)ccc3c2)CC1` gave Sfp PPTase inh 79µM* and Coupling enz -1.
For Cc1ccc(-c2nc3s/c(=C\c4ccco4)c(=O)n3n2)cc1 the results were Sfp PPTase inh 2%, ALDH1A1 block 6%, Coupling enz 2, RGS12 GoLoco inh 56%, JMJD2E inh -10% and NPSR antagonist 1%[46.1 µM].
`COc1ccc(-c2cc(C(=O)Nc3sc4c(c3C#N)CCCC4)c3ccccc3n2)cc1` gave Sfp PPTase inh 9%, ALDH1A1 block inconclusive, Coupling enz 2, RGS12 GoLoco inh 10%, JMJD2E inh inconclusive and NPSR antagonist 5%.
For O=C1ON=C(c2ccccc2)/C1=C/c1cccnc1 the results were Sfp PPTase inh 12%, ALDH1A1 block -3%, Coupling enz 2, RGS12 GoLoco inh 1%, JMJD2E inh 2% and NPSR antagonist -11%.
`COc1ccccc1N1CCN(C(=O)c2ccc(CS(=O)(=O)c3ccccc3OC)o2)CC1` gave Sfp PPTase inh -13%, ALDH1A1 block 18µM*, Coupling enz 0, RGS12 GoLoco inh 4%, JMJD2E inh 3% and NPSR antagonist 17%[46.1 µM].
For c1cnc2ccc3ncccc3c2c1 the results were Sfp PPTase inh 11%, Coupling enz -9, RGS12 GoLoco inh -2%, JMJD2E inh 18µM* and NPSR antagonist 7%.
O=C(NCC(=O)N(Cc1cccs1)C(C(=O)NC1CCCCC1)c1ccco1)c1ccco1 (stereo unspecified) was read as Sfp PPTase inh -21%, ALDH1A1 block 22µM*, Coupling enz 2, RGS12 GoLoco inh 11%, JMJD2E inh -27% and NPSR antagonist 0%.
Screening CC(=O)Nc1ccc(NC(=O)c2ccc(NS(=O)(=O)c3cc(C(C)(C)C)cc(C)c3C)cc2)cc1 returned Sfp PPTase inh 21%, ALDH1A1 block -4%, Coupling enz 3, RGS12 GoLoco inh -16%, JMJD2E inh inconclusive and NPSR antagonist -30%.
Cc1cc(F)ccc1S(=O)(=O)N1CCCOC1CNC(=O)C(=O)NC1CC1 (stereo unspecified) was read as Sfp PPTase inh 11%.
`c1ccc(C2=NNC(=NCc3ccc4c(c3)OCO4)SC2)cc1` gave Sfp PPTase inh -14%, ALDH1A1 block 25µM*, Coupling enz 0, JMJD2E inh 1% and NPSR antagonist inconclusive.
Cc1n[nH]c(=S)n1/N=C/c1c(O)ccc2ccccc12 was read as Sfp PPTase inh 63µM* and Coupling enz 0.
COc1cccc(OC)c1C(=O)Nc1ccnn1C was read as Sfp PPTase inh 17% and Coupling enz -1.
Screening O=C(Nc1ccccc1Cl)c1ccc(=O)[nH]n1 returned Sfp PPTase inh 9% and Coupling enz 1.
CN(C)c1ccc(-c2nccc(NCc3cccs3)n2)cc1 was read as Sfp PPTase inh inconclusive, ALDH1A1 block inconclusive, Coupling enz 0 and RGS12 GoLoco inh -3%.
`O=C(CSc1nc(-c2ccco2)cc(C(F)(F)F)n1)Nc1ccc2c(c1)OCO2` gave Sfp PPTase inh -7%, ALDH1A1 block 2%, Coupling enz -1, RGS12 GoLoco inh 9%, JMJD2E inh -11% and NPSR antagonist -8%[46.1 µM].
`CCN(CC)C(=O)C1CCC(CNS(=O)(=O)c2cccc3nsnc23)CC1` (stereo unspecified) gave Sfp PPTase inh 7%.
COc1ccccc1NS(=O)(=O)c1cccc(NC(=O)c2ccc3ccccc3n2)c1 was read as Sfp PPTase inh 9%, ALDH1A1 block 4%, Coupling enz -1, RGS12 GoLoco inh 8%, JMJD2E inh -7% and NPSR antagonist 1%.
For Cc1cnc(C(=O)O)c[n+]1[O-] the results were Sfp PPTase inh -23% and Coupling enz 1.
`O=C(CCN1CCC(c2ccccc2)C1)c1ccccc1` (stereo unspecified) gave Sfp PPTase inh -7%, ALDH1A1 block 1.4µM*, Coupling enz -1, RGS12 GoLoco inh -2%, JMJD2E inh -5% and NPSR antagonist -2%[46.1 µM].
For Cc1ccc(NC(=O)CSC2=C(C#N)C(c3ccco3)C3=C(CCCC3=O)N2)cc1 (stereo unspecified) the results were Sfp PPTase inh 10µM*, ALDH1A1 block inconclusive, Coupling enz -3, RGS12 GoLoco inh 111%, JMJD2E inh inconclusive and NPSR antagonist inconclusive.
NC(=O)Nc1ccc(C(=O)OCC(=O)Nc2ccc([N+](=O)[O-])cc2C(F)(F)F)cc1 was read as Sfp PPTase inh -16%, ALDH1A1 block 5%, Coupling enz -3, RGS12 GoLoco inh -66%, JMJD2E inh -2% and NPSR antagonist 14%.
Screening CC(C)C[C@H](NC(=O)N1CC(=O)Nc2ccccc21)C(=O)N1CCC(C(=O)O)CC1 returned Sfp PPTase inh 5% and Coupling enz 3.
`CC(=O)/C(C=Nc1noc(C)c1Br)=C(\C)O` gave Sfp PPTase inh 2%, Coupling enz 1, RGS12 GoLoco inh -15%, JMJD2E inh 4% and NPSR antagonist -1%[7.67 µM].
CC(C)CC(CSc1ccc(Br)cc1)N1CCN(C)CCC1=O (stereo unspecified) was read as Sfp PPTase inh 2% and Coupling enz 1.
`COCCn1nnnc1SCC(=O)NCc1ccc2c(c1)OCO2` gave Sfp PPTase inh 16%, ALDH1A1 block 4%, Coupling enz 1, RGS12 GoLoco inh 5%, JMJD2E inh 4% and NPSR antagonist -12%.
`Cc1ccnc(Nc2nc(-c3ccc(O)cc3)cs2)c1` gave Sfp PPTase inh 4% and Coupling enz 1.
O=C(NCc1ccco1)c1cnn2c(C(F)(F)F)cc(-c3cccs3)nc12 was read as Sfp PPTase inh 32µM*, ALDH1A1 block inconclusive, Coupling enz 4, RGS12 GoLoco inh 12%, JMJD2E inh inconclusive and NPSR antagonist -25%[46.1 µM].
